Compounds with a hit are over-represented: about 4.6% of the library has one in this group of screens.
TRHR PAM = allosterically enhances the human TRH receptor | P34981 | TRHR cells, fluo-8 calcium fluorescence, EC20 TRH enhancement | enhancement, % at 2 µM | 360,000 compounds, 0.66% hits | AID 493056; in the data active = enhancement above about 30%; also: 0% is about no effect
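Enhancer read-out: after compound pinning and an initial kinetic agonist-mode read, an EC20 of TRH (10 nM final) was injected and fluo-8 calcium signal (Ex 480/Em 530) followed at 1 s/cycle for 100 cycles in TRHR-expressing cells.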
D1 PAM = human D1 dopamine receptor positive modulation. P21728. HEK293 TREx D1 cells, calcium flux, dopamine EC20 potentiation. potentiation, % at 10 µM. 360,000 compounds, 0.036% hits. AID 504651; in the data active = potentiation above about 30%; also: 0% is about no effect
Target sequence (P21728 whole entry, looked up): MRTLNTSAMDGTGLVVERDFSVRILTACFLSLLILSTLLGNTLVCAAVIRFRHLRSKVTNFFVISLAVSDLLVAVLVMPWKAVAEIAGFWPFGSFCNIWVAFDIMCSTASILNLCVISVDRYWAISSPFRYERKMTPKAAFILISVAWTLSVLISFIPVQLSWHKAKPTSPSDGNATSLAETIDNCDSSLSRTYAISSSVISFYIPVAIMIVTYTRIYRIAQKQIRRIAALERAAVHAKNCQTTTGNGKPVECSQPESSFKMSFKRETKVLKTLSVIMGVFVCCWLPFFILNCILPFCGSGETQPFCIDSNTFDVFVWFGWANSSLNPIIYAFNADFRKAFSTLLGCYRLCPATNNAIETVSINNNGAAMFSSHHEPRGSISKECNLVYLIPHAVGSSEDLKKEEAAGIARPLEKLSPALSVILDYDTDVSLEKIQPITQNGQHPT
D1 antag = antagonists of human D1 dopamine receptor; P21728; HEK293 TREx D1 cells, calcium flux, dopamine EC80; stronger effect = lower value; activity change, negative = inhibition, % at 10 µM; 360,000 compounds, 3.2% hits; AID 504652; in the data active = activity change below about -30%; also: % is scaled to controls: 0 for no effect and ±100 for the full control effect
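Calcium flux readout: force-coupled, inducible Hek293 Trex D1 line, cells induced overnight at 30 C with tetracycline, dye-loaded 30–90 min at RT. Antagonism scored against EC80 dopamine challenge given 180 s after compound.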
TRHR agonist = activates the human TRH receptor. P34981. 360,000 compounds, 0.18% hits. activation, % at 2 µM. TRHR cells, calcium flux fluo-8, FDSS agonist mode. AID 493084; also: 0% is about no effect
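Fluo-8-loaded TRHR cells; 10 s baseline, compound added, kinetic Ca2+ fluorescence read 1/s, agonist mode.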
D1 ag = activates the human D1 dopamine receptor | activation, % at 2 µM | AID 504660 | 360,000 compounds, 1% hits | HEK293 T-REx D1 cells, calcium flux, agonist mode | P21728; also: 0% is about no effect
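Inducible HEK293 T-REx D1 cells, force-coupled to calcium signalling, were plated at 4000 cells/well with tetracycline and held overnight at 30 C. After no-wash calcium dye loading, compound-evoked calcium rise over 180 s flagged agonists.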
Active calls of the source: *. Rule as the data show it, unless noted: active = activation above about 30%; inactive = the rest.

SMILES | TRHR PAM | D1 PAM | D1 antag | TRHR agonist | D1 ag
O=C(N/N=C/c1sc2ccccc2c1O)c1cccc2ccccc12 | 4.9 | 0.2 | 0.8 | 5.7 | 31.4*
CC(CN1c2ccccc2Sc2ccccc21)N(C)C (configuration not stated) | -6.3 | -3.0 | -8.1 | -0.5 | 2.7
COc1ccc(C(=O)N/N=C(\C)c2cccc(NC(=O)c3ccc(F)cc3)c2)c(OC)c1 | -1.0 | -4.8 | -36.8* | -0.2 | 4.8
CCOC(=O)c1ccc(NC(=O)Cn2ncc(Cl)c(Cl)c2=O)cc1 | 1.4 | -3.4 | -29.6 | 0.1 | 0.4
COc1ccc(-c2[nH]c(-c3ccc(OC)c(OC)c3)nc2SCC(=O)Nc2ccccc2)cc1 | -8.3 | -1.8 | -2.1 | 0.7 | 4.1
Cc1ccc(N2C(=O)C3C4C=CC(CNC(=S)Nc5ccc(F)cc5)(O4)C3C2=O)cc1 (configuration not stated) | 5.6 | -5.0 | -6.5 | -0.7 | 7.2
Cc1ccccc1-n1nnnc1SCC(=O)Nc1ccc(N2CCN(C)CC2)cc1 | 3.4 | -13.4 | -77.0* | -0.1 | 13.7
COc1ccc(OC)c(-n2nnnc2SCC(=O)Nc2ccccc2N2CCOCC2)c1 | 3.1 | -2.2 | -34.3* | -0.4 | -0.1
COc1cc2oc(=O)c(CC(=O)NCCc3ccccc3)c(C)c2cc1Cl | 5.5 | 0.0 | -3.5 | -0.4 | 5.9
CC(=O)N1CCc2cc(CNS(=O)(=O)c3ccc(Cl)s3)ccc21 | 2.7 | -2.5 | 8.5 | 0.3 | 6.0
CN(C)C(CNC(=O)c1cc(S(=O)(=O)N(C)c2ccccc2)ccc1Cl)c1cccs1 (configuration not stated) | -5.9 | -8.2 | -44.0* | -0.3 | 11.6
COc1ccc(-c2nc(/C=C3\C(C)=Nc4ccccc43)c(O)o2)cc1 | 1.8 | -4.8 | -15.2 | 8.0 | 33.2*
CCCc1cc(=O)[nH]c(SCc2nc(-c3ccccc3)no2)n1 | -0.2 | -2.9 | -6.0 | -0.8 | 5.8
CC1(C)Cc2cccc(C(=O)Nc3ccc(Cl)cc3)c2O1 | 7.1 | -3.6 | -34.2* | -0.3 | 3.9
CCOc1ccc(NC(=O)c2ccccc2OC)cc1 | -2.8 | 40.8* | -13.3 | 0.3 | -0.4
Cc1ccccc1C(=O)Nc1nnc(-c2ccc(F)cc2)o1 | 4.5 | -0.4 | -37.0* | 0.2 | -0.7
COC(=O)c1scc(-c2ccc(C)cc2)c1S(=O)(=O)N1CCN(c2ccccc2F)CC1 | -6.8 | -4.8 | 0.4 | -0.5 | 0.9
Cc1nnc2c(N3CCN(CCO)CC3)nc3ccccc3n12 | 3.7 | -1.1 | -5.9 | 0.7 | 3.6
COc1ccc(C(=O)NC2CC3CCCC(C2)N3Cc2ccccc2)c(OC)c1 (configuration not stated) | -5.7 | -4.7 | -13.5 | 0.0 | 2.1
Cc1cc(C)cc(OCC(=O)Nc2cnn(CCCC(=O)O)c2)c1 | 11.6 | 3.4 | -5.4 | 0.1 | 1.6
Cc1cccc(N2CCN(CCCNC(=O)c3ccc(NC(=O)C4=CSCCO4)cc3)CC2C)c1 (configuration not stated) | -6.1 | -15.7 | -39.8* | 0.3 | 17.7
CCc1ccc(CNc2ccc(N3CCN(C(C)=O)CC3)cc2)cc1 | 4.7 | -0.3 | -14.3 | 0.6 | 34.0*
CC(OC(=O)c1ccc2c(=O)n3c(nc2c1)CCCCC3)C(=O)Nc1ccc(Cl)cn1 (configuration not stated) | -5.5 | -2.7 | -1.8 | -0.5 | -0.4
Cc1cccc(N(C)S(=O)(=O)c2cc(-c3cnc(C4CC4)o3)ccc2C)c1 | 7.4 | 0.8 | -31.8* | -0.9 | 19.5
Cc1ccc(C(C)C)c(OCC(=O)Nc2ccc(C(=O)OC3CCCCC3)cc2)c1 | 7.1 | -1.9 | 11.2 | -1.2 | 15.5
SMILES | TRHR PAM | D1 PAM | D1 antag | TRHR agonist | D1 ag
Cc1ccc(SCc2c(C(=O)N/N=C/c3ccncc3)nnn2-c2nonc2N)cc1 | -0.7 | -9.8 | -41.6* | -0.6 | 6.5
Cc1nc(CSc2nnc(C)s2)cs1 | 1.3 | -2.5 | -41.9* | 0.1 | 1.3
COc1ccc(CNS(=O)(=O)c2cc3c(cc2C)n(C)c(=O)c(=O)n3C)cc1 | 8.9 | 1.4 | 3.7 | 0.4 | -0.3
CCOC(=O)N1CCc2c(sc3c2c(=O)n(Cc2ccccc2)c(=O)n3CC(=O)Nc2ccc(C)cc2C)C1 | 1.6 | -2.5 | 2.4 | -0.5 | 4.7
CN(C)CCN(Cc1ccco1)C(=O)c1cc2c(s1)-c1ccccc1OC2 | 1.3 | -4.5 | -70.0* | 0.0 | 7.1
COc1cc(CN(C(=O)c2ccc(C)cc2)C2CCS(=O)(=O)C2)cc(OC)c1OC (configuration not stated) | 1.1 | -1.6 | -30.5* | -0.4 | 0.3
COc1ccccc1NC(=O)CSc1nnc2c3ccccc3n(C)c2n1 | 6.5 | -5.8 | 2.2 | -0.6 | 0.3
CC(=O)Nc1ccc2nc3c(=O)n(C)c(=O)n(C)c3nc2c1 | 1.7 | -2.9 | -5.1 | 5.4 | 34.2*
O=C(Nc1nccs1)c1ccc(CSc2nnnn2-c2ccccc2)cc1 | 2.1 | 0.8 | -33.6* | -0.7 | 9.0
CCOC(=O)Cn1c(=O)oc2cc(S(=O)(=O)N3CCC(C(=O)OCC)CC3)ccc21 | -2.1 | 0.6 | 5.7 | -0.1 | 0.5
CCCCCC[N+](C)(C)CCSSCC[N+](C)(C)CCCCCC | -14.7 | 4.1 | -4.0 | -0.1 | 4.2
CC(C)(C)OC(=O)N1CCN(C(=O)c2cccnc2Cl)CC1 | 2.9 | 2.9 | -0.1 | 1.5 | 4.8
S=c1nc(-c2csc3c2CCCC3)[nH][nH]1 | -2.0 | -4.7 | -14.0 | 0.2 | -1.4
Nc1cc2nc3ccccc3oc-2cc1=O | 2.0 | -0.2 | -8.8 | 9.4 | 33.0*
CCOc1cccc(-c2c(C(=O)N/N=C/c3ccncc3)nnn2-c2nonc2N)c1 | 3.9 | 17.4 | 11.8 | 0.4 | 5.2
CC1CCN(C(=O)c2cc(S(=O)(=O)N3CCCCC3)c[nH]2)CC1 | -0.5 | -8.9 | -33.3* | -0.2 | 1.9
CC(C)(C)n1nc(C2CC2)cc1NC(=O)Nc1ccc(Cl)cc1 | -5.3 | -9.4 | -40.8* | 2.7 | 9.7
COc1ccccc1-c1nnc(SCC(=O)c2c(N)n(C3CC3)c(=O)[nH]c2=O)n1C | -7.8 | -2.6 | -16.8 | 0.0 | 1.7
Cc1ccccc1C(=O)Nc1ccc(-c2nc3ccc(C(=O)c4ccccc4)cc3[nH]2)cc1 | -5.9 | -5.2 | -42.3* | 1.4 | 4.2
COc1cccc(NC(=O)Nc2nc(SC(C)(C)C)ns2)c1 | -9.6 | -7.7 | -40.2* | 5.4 | 29.9
COc1ccc(C2CC(=O)c3cc(-c4nc(-c5cccc([N+](=O)[O-])c5)cs4)c(=O)n(-c4ccc(F)cc4)c3C2)cc1 (configuration not stated) | 15.2 | -0.2 | 1.4 | 1.0 | 0.4
N#CC1=C(N)N(c2ccc(Cl)cc2)C2=C(C(=O)CCC2)C1c1cc(CN2CCOCC2)cs1 (configuration not stated) | -1.9 | -1.9 | 1.3 | -2.8 | 1.1
COc1ccc(NC(=O)CCCn2c(=O)c3sccc3n(Cc3ccccc3)c2=O)cc1 | -5.7 | -12.6 | -33.8* | 0.3 | 7.8
Cc1cccc(OCC(=O)NNC(=O)c2cc3ccccc3oc2=O)c1 | 10.1 | -7.0 | -3.6 | -0.4 | 3.0
Cc1cccc(OCc2ccc(-c3nc(C#N)c(NCc4cccnc4)o3)o2)c1 | -2.3 | -1.4 | -11.9 | -1.1 | 4.9
CC1=C(C(=O)OC2CCCCC2)C(c2ccc(N(C)C)cc2)NC(=O)N1 (configuration not stated) | -6.8 | -0.5 | 11.2 | -0.2 | 1.0
COc1ccc(N2C(=O)NC(NS(=O)(=O)c3ccccc3)(C(F)(F)F)C2=O)cc1 (configuration not stated) | -2.0 | -1.4 | 21.1 | -0.5 | 2.8
